From PubChem BioAssay (Tox21)
Records with an inconclusive call do not appear. The source made the active and inactive calls. Unless noted, calls follow the shape of the dose curve; as a rule, active = well fitted curve in the direction sought with a large enough effect in the repeat runs; inconclusive = weak or mixed curves; inactive = no such curve, though single readings can be large; an effect the other way counts as inactive or inconclusive.

Experiments:
[1] = qHTS assay to identify small molecule antagonists of the estrogen related receptor (ERR) signaling pathway - cell viability counter screen (AID 1224818);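 also: series mostly up to about 46 µM; viability measured after 17.5 h of compound exposure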
In short: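 Cytotoxicity check run alongside the ERR antagonist screen: cells exposed to test compounds 17.5 h at 37 C, viability taken as CellTiter-Fluor fluorescence intensity.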

[2] = qHTS assay to identify small molecule antagonists of the estrogen related receptor (ERR) signaling pathway (AID 1224819;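 also: luminescence from an ERR-driven luciferase reporter measured with One-Glo reagent; series mostly up to about 46 µM; nearly all actives have a fitted effect of over 50% in size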)
In short: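 ERR reporter cells were plated at 2,000 cells/well and left 6 h at 37 C/5% CO2 before pin-tool transfer of compounds in DMSO. After 18 h at 37 C, One-Glo was added and luminescence was read 30 min later at room temperature.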

[3] = qHTS assay to identify small molecule agonists of the estrogen related receptor (ERR) signaling pathway (AID 1224820)
In short: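 An ERR cell line provided by NTP was seeded at 2,000 cells per well and allowed to settle for 6 h before compounds in DMSO were added. After 18 h at 37 C, luciferase activity was measured by One-Glo luminescence.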

[4] = test system: estrogen-related receptor alpha (ERRalpha) with PGC-1alpha coactivator, human; test: qHTS assay to identify small molecule antagonists of the estrogen related receptor signaling pathway with the pleiotropic PPARgamma coactivator (PGC) (AID 1224821; calls by dose curve;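 also: series mostly up to about 46 µM; lower luminescence signal means antagonism of PGC/ERR signalling; nearly all actives have a fitted effect of over 50% in size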)
In short: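 A PGC/ERR cell line supplied by NTP is seeded, allowed 6 h at 37 C, and treated with test compounds in DMSO for 18 h. Signal is then measured as luciferase luminescence using One-Glo.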

[5] = qHTS assay to identify small molecule antagonists of the estrogen related receptor signaling pathway with the pleiotropic PPARgamma coactivator (PGC) cell viability counter screen (AID 1224822;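 also: series mostly up to about 46 µM; viability read after 17.5 h compound exposure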)
In short: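 Viable cell signal (CellTiter-Fluor, 30 min, 37 C/5% CO2) was measured in PGC/ERR cells after a 17.5 h compound incubation.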

[6] = qHTS assay to identify small molecule agonists of the estrogen related receptor signaling pathway with the pleiotropic PPARgamma coactivator (PGC) (AID 1224823)
In short: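 Compounds dissolved in DMSO are added by pin tool to PGC/ERR cells that have settled for 6 h, and incubation continues 18 h at 37 C. Reporter output is measured as One-Glo luminescence.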

Measured: Potency

CC(C)Oc1cccnc1N(C)C1CCN(Cc2ccccc2)CC1
inactive: all assays above

c1ccc2c(N3CCNCC3)cccc2c1
inactive: all assays above
